Reference: the supplement of paper PMC6555819

Test system: RARb homodimer (NR concentration 270 nM)
Test: PBM binding z-score (relative to random genomic background probes); higher = stronger binding; sequences stand for … in GC…GCGATTGACAGCGTAGAATGAAGG
Method in brief: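 On custom Agilent 4×180K arrays, double-stranded probes with 34-nt variable regions carried direct-repeat seeds, single-nucleotide variants, half-site ablations or random human genomic background. Ligand-free nuclear receptor dimers were applied for 1 h, and binding was read with antibodies against each partner (one per run). Binding z-scores come from regression-normalized fluorescence, with the random background probes as reference.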

Sequence | PBM binding z-score
CGAACTAGGGCATCCAGGACAGTGAATACATTGA | 0.585
TCGAATAGGTTAGTCGGGGCATTCAGCCAACATA | 0.708
TCTGGGAGGACACGAAAGGTCAGAGCTCGACATC | 4.8
CCGAGTAGGTTATGGGGCATACAGGCAACGGTGA | 0.844
CAGCCTAGGTCAGGGCCAGTTTAGGAGGAACGTT | 2.63
TAGCCTAGGTCAAGGGCCAGTATACCACGCGAAC | 3.4
ACTAGTTGGTCAGCTGAGGTCATACACAATTCGG | 3.89
CGTCCAAGGTCAAGGTCAGTCAAAGAGACTCGAA | 5.15
AGTCAAAGTTCGTCTAGGTAACGTAAGATATGCT | 1.35
CGTTAAAGTTCAACTAAGGTAACGTAAAGCACGC | 4.09
ACTTACGGGTCAACGAGGGTATAGCACGCGTATA | 3.24
ATCTCTAAGTAAAGATAGTTCAGTGAATGCAAAT | 0.667
GATACAGGGTCAGCTAGAGGCTAGAGTATGGAAA | 2.76
CCAGACAGGTGAGAAGGGAACTCAGCCTCGATTA | 0.237
CCTGCTAAGTCAATGGTCAGCTAAAGCAGCTCGC | 0.12
CTACCAAGGTGAACAAGGTCGCTGATTACTATTC | 2.04
CCTGCTAGGTCATGATCAGCTAATCTACAGTATG | 2.57
TCTAGCAGGACAGAGGGTCACTCAAGAGGTACGG | 2.77
ACTAGCAGGCCAAGTTTGGTTCACTCAAACAAAG | 0.338
ATCTCTAGCTAACAAGTTCAGTGAAAGAGAGGAC | 1.31

Sequence | PBM binding z-score
TCTATCAGGCCAGAGGGTCACTCAAGAGGTACGG | 2.89
GTACCAAGGTGCATAGGTCGTTGATGAGTAGGCG | 0.393
GCTATTACTTGAAAGGGCAACCGAATGATTCTCG | 2.01
TGTCAAAGTTCAGAGGTAACGTAAGTATCCACAC | 3.02
TGGAGTAGGTTAGGGGCATTCAGAATGGCGTCGA | 1.6
CCTTACGGGTCACTCCAGTTTATAGCATCGGAGT | 2.7
CCGTCTGGGGCAGAAAGGTTACCATACCATCCGG | 2.03
CCTAGTTGGTCAGGAGGGCACACACCGGATATGA | 1.73
TCTATTCGTTGATTAGGGCAACCGAAACAGCGGA | 0.244
GCTGCTAGGTCCGGTTGGTCAGCTAACGGGTACG | -0.107
GGAACGAGGGCAAAGTGGATAGCATCTGTCGACG | 1.05
GCTAGCAGGCCATTTGGGTCTCTCAATGACGGGC | -0.614
ATCGAAAGTTCGAAGGTGAGTATACCCACCCGAA | 0.995
AGAATGAGGTTATTAAAATCAGGGAATTGCGGTC | 0.836
ATCTCTAGGTAACAAGTTCAGTGGAAGAGAGGAC | 1.89
GGAACGAGGGCAAAGTTGAAAGCATCTGTCGACG | 1.51
TCTTTTAGATCAAAGGTTAAGAAAGCCGAAGCCT | 1.42
AGAGCGAGGGCACGCTGAGTTGATAGCAGAGTAG | 1
ACTCGGAGGACAAAGGTCTGAGCTACGCCAGTGA | 0.62
